Consider seven compounds from PubChem BioAssay (NCI).

Molecules are shown by their SMILES. This is part of a sample that, as a whole, favours compounds with a hit. Of some 83,000 tested, about 20% had one in any assay.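 Plates (96-well) were seeded with cells, treated with compound at one concentration, and incubated for 48 hours before percent growth was determined.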 Values without a mark were called inactive. The source made the active and inactive calls. Rule for the calls: active = growth percent below 10; inactive = the rest.

Holding throughout (assay): NCI-60 one-dose screen, 48 h (100 = growth as untreated, 0 = no growth, -100 = all killed)
What all share (conditions): 10 µM unless noted

Assay [1] concerns HCT-15 colon.
For assay [2], the system named is HT29 colon.
Assay [3] concerns SNB-75 CNS.
Assay [4] has as its system SNB-19 CNS.
Assay [5] relates to U251 CNS.
For assay [6], the system named is PC-3 prostate.
In assay [7] the test system is SK-MEL-5 melanoma.
In assay [8] the test system is UACC-62 melanoma.
In assay [9] the test system is LOX IMVI melanoma.
In assay [10] the test system is SK-MEL-28 melanoma.
For assay [11], the system named is SK-MEL-2 melanoma.
The subject of assay [12] is EKVX NSCLC.
Assay [13] deals with SN12C renal.
The subject of assay [14] is UO-31 renal.
For assay [15], the system named is TK-10 renal.
Assay [16] has as its system ACHN renal.
In assay [17] the test system is CAKI-1 renal.
In assay [18] the test system is A498 renal.
The test system of assay [19] is CCRF-CEM leukemia.
The subject of assay [20] is MOLT-4 leukemia.

Turning to `O=C(CNCCO)Nc1ccc2ncnc(Nc3ccc(OCc4cccc(F)c4)c(Cl)c3)c2c1`, the growth was 87.9% in assay [1]; 46.9% in assay [2]; 88.2% in [3]; 82% in assay [4]; 69.9% in [5]; 84.4% in [6]. For the same compound, the growth in assay [7] is 89%; in assay [8], 104%; in [9], 74.3%; in [10] it was 91%; in [11], 98.2%; in assay [12], 42.6%. Also, the growth was 51.6% in assay [13]; 50.1% in assay [14]; 56% in assay [15]; 38% in [16]; 63.3% in assay [17]; 69% in [18]. Moreover, the growth in [19] is 80.4%; in assay [20], 78.5%.
Turning to `COc1cccc(/C=C2\COc3ccc(-c4ccccc4)cc3C2=O)c1`, the growth was -36.9% (active) in assay [1]; 12.9% in [2]; 10.9% in [3]; 64.7% in assay [4]; -56.1% (active) in assay [5]; 19.4% in assay [6]. Besides, the growth was 24% in [7]; 38% in assay [8]; -85.5% (active) in [9]; -36.5% (active) in [10]; -46.4% (active) in assay [11]; 99.9% in assay [12]. The growth in [13] was 31.4%; in [14], -38.1% (active); in assay [15], -5.26% (active); in assay [16], 46.8%; in assay [17] it was 50.8%; in assay [18], 45.6%. For the same compound, the growth in assay [19] is -32.7% (active); in [20], -28.2% (active).
Take `CN(Cc1ccccc1)c1nc(Cl)c(C2CC(c3ccc(Cl)cc3)=Cc3[nH][nH]c(=O)c32)s1` (stereo not given): the growth in assay [1] was 90.1%; in assay [2] it was 112%; in assay [3], 88.1%; in assay [4], 104%; in assay [5], 93.4%; in [6], 79.7%. The growth is 88.2% in assay [7]; 89% in assay [8]; 79.9% in [9]; 103% in assay [10]; 99.7% in assay [11]; 99.6% in [12]. Moreover, the growth was 89.4% in [13]; 69.2% in [14]; 99.1% in [15]; 93.5% in [16]; 86.2% in [17]; 111% in [18]. The growth in assay [19] is 106%; in [20] it was 96.3%.
For the compound `COc1ccc(C(=O)c2cc3c(N)c(C(=O)Nc4ccc(Cl)cc4)sc3nc2C)cc1`, the growth in [1] was 55.9%; in assay [2], 54.2%; in assay [3] it was 4.28% (active); in assay [4] it was 67%; in assay [5], 61.7%; in assay [6] it was 78.7%. Besides, the growth in assay [7] is 85.2%; in [8], 78.6%; in assay [9], 82.6%; in assay [10], 82.6%; in assay [11], 68.5%; in [12] it was 86.1%. Further, the growth in assay [13] is 89.9%; in assay [14], 79%; in assay [15], 82%; in [16] it was 74.7%; in [17], 66.3%; in [18] it was 59.9%. For the same compound, the values for the growth in assay [19] and in assay [20] were 73.9% and 82.6%, respectively.
Turning to `Cc1ccc2nc3c(cc2c1)CSc1nnc(-c2ccc[nH]c2=S)n1N3`, the growth in [1] is 105%; in assay [2] it was 108%; in assay [3], 91.4%; in [4] it was 90.7%; in [5], 112%; in assay [6], 95.6%. Further, the growth is 96.4% in assay [7]; 87% in assay [8]; 96.6% in assay [9]; 103% in assay [10]; 100% in assay [11]; 102% in assay [12]. The growth in assay [13] was 92.8%; in [14], 64.3%; in assay [15], 105%; in assay [16], 97.4%; in assay [17], 78.7%; in [18], 101%. Besides, the growth was 104% in [19] and 91.9% in [20].
In the case of `C/C(=C(/c1ccccc1)c1ccc(OCC(O)CN2CCOCC2)cc1)c1ccccc1` (stereo not given), the growth was 53.8% in [1]; 13.1% in assay [2]; 91.4% in assay [3]; 102% in assay [4]; 81.1% in assay [5]; 71.8% in assay [6]. Further, the growth in assay [7] was 87.1%; in assay [8], 97%; in [9], 87.9%; in [10], 90%; in [11], 98.9%; in [12] it was 96.6%. Also, the growth in [13] was 88.3%; in assay [14] it was 73.7%; in [15], 94.3%; in [16], 98.8%; in [17], 80.1%; in [18], 91.6%. Moreover, the growth in assay [19] is 80.4%; in assay [20] it was 61.5%.
As to `COc1ccc(C(O)c2cc3c(N)c(C(=O)Nc4ccccc4)sc3nc2C)cc1` (stereo not given), the growth in assay [1] is 9.94% (active); in assay [2] it was -22% (active); in assay [3] it was -7.27% (active); in [4], 24.6%; in [5], 5.4% (active); in assay [6] it was 17.4%. Further, the growth in [7] was -31.9% (active); in [8], 19.6%; in assay [9], 34.6%; in [10], 68.1%; in assay [11], 9.47% (active); in assay [12], 26%. Also, the growth in assay [13] was 21.5%; in assay [14], 19.1%; in [15], 44.2%; in assay [16] it was 25.7%; in [17], 15.1%; in assay [18], -20.8% (active). Besides, the growth is 4.7% (active) in assay [19] and 11.4% in [20].
